Measurements taken from PubChem BioAssay (Tox21).
A number with no mark means an inactive call. Calls of active or inactive are those of the source. Calls follow the shape of the full dose curve.

experiment: qHTS assay to identify small molecule agonists of the sonic hedgehog signaling (Shh) pathway (AID 1259368); details: NIH/3T3 Gli1-Luc reporter, luciferase, 24 h, active compounds read high; series mostly up to 92.4 µM; activity change: at the top concentration;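 also: NIH/3T3-derived 3T3Gli1-Luc cells carrying a stable Gli1-driven firefly luciferase reporter; nearly all actives have a fitted effect of over 15% in size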
From the text: National Center for Advancing Translational Sciences [NCATS]
NIH Chemical Genomics Center [NCGC]
U.S. Environmental Protection Agency [EPA]
National Institutes of Environmental Health Sciences [NIEHS]
National Toxicology Program [NTP]
The sonic hedgehog (Shh) pathway is essential for normal embryonic development. Dysregulation of the Shh pathway can cause severe developmental defects in organs. Therefore chemicals that interfere with the pathway are potential developmental toxicants. A cell line designated 3T3Gli1-Luc (DMB/OARSA/CFSAN/FDA, Laurel, MD), a NIH/3T3 derived clone containing stably integrated Gli1-Luc reporter is used to detect chemical interference of the Shh pathway, by changes in the expression of the firefly Luc gene under the control of the Gli1 transcriptional response element. This cell line was used to screen Tox21 libraries for identifying and prioritizing the potential developmental toxicants that interfere Shh pathway.
3T3 Gli1-Luc cells were dispensed at 2,000 per well in 5uL of culture medium into white solid bottom 1536-well plates (Greiner Bio-One, Monroe, NC) using a Multidrop Combi (Thermo Scientific, Waltham, MA) dispenser. The assay plates were incubated at 37 C and 5% CO2 for 4hr, and then 23nL of compounds dissolved in DMSO and positive control were transferred using a Pintool station (Wako, San Diego, CA). The assay plates were incubated at 37C and 5% CO2 for 24hr. For luciferase read, 4uL of Amplite Luciferase reporter gene assay reagent (AAT Bioquest, Inc. Sunnyvale, CA) was added to each well of the assay plates using Flying Reagent Dispenser (FRD, Aurora Discovery, San Diego, CA) and incubated at room temperature for 30min. The luminescence signal was measured using a ViewLux plate reader (Perkin Elmer, Shelton, CT).
% is scaled to controls: 0 for no effect and ±100 for the full control effect.

SMILES	activity change	outcome
CC(=NC#N)N(C)Cc1ccc(Cl)nc1	0.631%	
CNC(=O)Oc1cc(C)c(N(C)C)c(C)c1	1.62%	
CC1N=C(N)OC1c1ccccc1 (stereo not given)	0.477%	
CCC1(c2cccc(O)c2)CCCCN(C)C1 (stereo not given)	-1.06% [at 42.5 µM]	
CCOC(=O)N(C)N=O	0.0452%	
NC(=O)CS(=O)C(c1ccccc1)c1ccccc1 (stereo not given)	0.787% [at 42.5 µM]	
Cl/C=C/CCl	0.0258%	
NC(=O)OCCCc1ccccc1	-0.0081% [at 42.5 µM]	
CC(C)(N)Cc1ccccc1Cl	-0.735% [at 42.5 µM]	
CCC(C)(C#N)N=NC(C)(C#N)CC (stereo not given)	0.223%	
CC(C)(O)C(Cl)(Cl)Cl	-0.0245% [at 42.5 µM]	
CN(CCO)CCO	1.62%	
Oc1ccc(Cc2ccc(O)cc2)cc1	1.66%	
CCN[C@H](C)Cc1cccc(C(F)(F)F)c1	0.544%	
C(COCC1CO1)OCC1CO1 (stereo not given)	0.628%	
CCN(CCO)CCO	-0.403%	
O=C(Cl)OCc1ccccc1	-1.59%	
CN=CNc1ccc(C)cc1C	0.131%	
O=C(Cl)C(Cl)Cl	-1.39%	
COC(=O)c1ccc(CBr)cc1	5.84%	

SMILES	activity change	outcome
C[C@H]1CCCC(=O)CCC/C=C/c2cc(O)cc(O)c2C(=O)O1		inactive
CCC(C(N)=O)N1CCCC1=O (stereo not given)	0.123% [at 42.5 µM]	
C=CCCC#N	-1.02%	
CC(C)(C)C(=O)Cl	-0.0303%	
Clc1nc(Cl)nc(Nc2ccccc2Cl)n1	0.667%	
O=C(O)C(F)(F)C(F)(F)C(F)(F)C(F)(F)C(F)(F)C(F)(F)F	1.84%	
C=CC1(C)OC(=O)N(c2cc(Cl)cc(Cl)c2)C1=O (stereo not given)		inactive
CCc1ccc(C2CCNCC2)cc1	-0.134% [at 42.5 µM]	
Brc1c(Br)c(Br)c(Br)c(Br)c1Br	-2.81% [at 8.39 µM]	
COc1ccc2c(C(=O)c3ccc(Cl)cc3)c(C)n(CC(=O)O)c2c1	0.0362% [at 42.5 µM]	
Cc1cccc2sc3nncn3c12	-0.308%	
CCNP(=S)(OC)O/C(C)=C/C(=O)OC(C)C (stereo not given)	0.151%	
NNC(N)=O	0.522%	
CC(=O)CN(CC(C)=O)N=O	0.855%	
CCC1(c2ccccc2)C(=O)N(COC)C(=O)N(COC)C1=O	-0.427% [at 42.5 µM]	
CCC1(c2ccccc2)CCC(=O)NC1=O (stereo not given)	-0.0367% [at 42.5 µM]	
NC1(c2ccccc2)CCCCC1	-2.67%	
Cn1c(CCCC(=O)O)nc2cc(N(CCCl)CCCl)ccc21	-0.0888% [at 42.5 µM]	
CC(Cl)(Cl)Cl	0.514%	
CC(C)(C)C(=O)C(Cl)Cl	1.25%	
